Assay results as given in PubChem BioAssay (EPA / NIEHS).
Results filed as inconclusive are left out. Calls of active or inactive are those of the source. How the source made its calls: active means hit-call score of the fitted dose curve at least 0.9, where 1 is the maximum; inconclusive means response in the unintended direction; inactive means score below 0.9.

What follows are molecules tested against Estrogen receptor (Homo sapiens) (UniProt P03372) (assay: NVS_NR_hER: NovaScreen (NVS) Nuclear Receptor Binding Assay for human Estrogen Receptor (ER) (AID 2283348)).
Chain of Estrogen receptor (Homo sapiens) (P03372 whole entry, looked up, the tested form may be a part): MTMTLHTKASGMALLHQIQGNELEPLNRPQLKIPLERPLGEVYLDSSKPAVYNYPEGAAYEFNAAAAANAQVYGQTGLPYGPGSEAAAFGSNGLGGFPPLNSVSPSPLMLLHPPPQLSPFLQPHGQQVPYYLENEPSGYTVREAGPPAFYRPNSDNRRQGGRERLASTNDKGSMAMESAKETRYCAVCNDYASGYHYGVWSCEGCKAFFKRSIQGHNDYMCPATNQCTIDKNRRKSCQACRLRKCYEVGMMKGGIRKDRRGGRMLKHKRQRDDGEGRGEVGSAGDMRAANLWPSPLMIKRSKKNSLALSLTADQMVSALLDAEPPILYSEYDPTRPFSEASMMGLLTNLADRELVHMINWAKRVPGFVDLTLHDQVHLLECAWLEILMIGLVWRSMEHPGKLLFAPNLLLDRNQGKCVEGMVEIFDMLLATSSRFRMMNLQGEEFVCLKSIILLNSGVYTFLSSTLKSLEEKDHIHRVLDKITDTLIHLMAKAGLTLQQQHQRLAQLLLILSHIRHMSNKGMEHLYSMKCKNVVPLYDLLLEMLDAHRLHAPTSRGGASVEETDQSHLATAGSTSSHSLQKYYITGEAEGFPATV
Outline: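 MCF7-derived receptor extract, radiolabelled ligand, competitive displacement. Read: scintillation counts at 18 h. DMSO = negative control/baseline. Primary 25 uM duplicate; follow-up concentration–response.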

Row | Compound | outcome
1 | O=S1OCC2C(CO1)C1(Cl)C(Cl)=C(Cl)C2(Cl)C1(Cl)Cl (centres undefined) | inactive
2 | CCOc1nc(NC)nc(NC(=O)NS(=O)(=O)c2ccccc2C(=O)OC)n1 | inactive
3 | CCCN(CCC)c1c([N+](=O)[O-])cc(C(F)(F)F)cc1[N+](=O)[O-] | inactive
4 | COC(=O)c1ccccc1S(=O)(=O)NC(=O)N(C)c1nc(C)nc(OC)n1 | inactive
5 | O=C(NC(=O)c1c(F)cccc1F)Nc1ccc(OC(F)(F)C(F)OC(F)(F)F)c(Cl)c1 (centres undefined) | inactive
6 | COP(=O)(OC)OC=C(Cl)Cl | inactive
7 | CN1CSC(=S)N(C)C1 | inactive

What follows are molecules tested against Estrogen receptor (Homo sapiens) (UniProt P03372) (assay: OT_ER_ERaERa_1440: Odyssey Thera (OT) 24-hour HEK293T Protein-Complementation Assay for Estrogen Receptor-alpha/-alpha Homodimer (AID 2283349);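 further: hits raise fluorescence above DMSO for agonists and antagonists alike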).
Outline: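 Cells (HEK293T) carrying the fragment-tagged ERα LBD (aa 310-547) pair are treated with chemical for 24 hours. Nuclear and/or cytoplasmic fluorescence is then quantified on a laser scanning cytometer. Activity is scored as signal gain against DMSO.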

Row | Compound | outcome
8 | CCOC1Oc2ccc(OS(C)(=O)=O)cc2C1(C)C (centres undefined) | inactive
9 | Clc1ccccc1-c1nnc(-c2ccccc2Cl)nn1 | inactive
10 | O=S1OCC2C(CO1)C1(Cl)C(Cl)=C(Cl)C2(Cl)C1(Cl)Cl (centres undefined) | inactive
11 | CCC(C)(NC(=O)c1cc(Cl)c(C)c(Cl)c1)C(=O)CCl (centres undefined) | inactive
12 | CCCN(CCC)c1c([N+](=O)[O-])cc(C(F)(F)F)cc1[N+](=O)[O-] | inactive
13 | N#CN | inactive
14 | CC(C)N(C(=O)COc1nnc(C(F)(F)F)s1)c1ccc(F)cc1 | inactive
15 | CNC(=O)Oc1ccccc1OC(C)C | inactive
16 | O=C(NC(=O)c1c(F)cccc1F)Nc1ccc(OC(F)(F)C(F)OC(F)(F)F)c(Cl)c1 (centres undefined) | inactive
17 | CNC(=O)/C=C(\C)OP(=O)(OC)OC | inactive
18 | Cc1[nH]c(=O)n(C(C)(C)C)c(=O)c1Cl | inactive
19 | COP(=O)(OC)OC=C(Cl)Cl | inactive
20 | CCC(C)(C)C(=O)OC1=C(c2ccc(Cl)cc2Cl)C(=O)OC12CCCCC2 | inactive
21 | O=C1c2ccccc2C(=O)N1SC(Cl)(Cl)Cl | inactive
22 | CN1CSC(=S)N(C)C1 | inactive
23 | CNC(=O)Oc1cccc(N=CN(C)C)c1 | inactive
24 | CC1(c2ccc(Oc3ccccc3)cc2)OC(=O)N(Nc2ccccc2)C1=O (centres undefined) | inactive
25 | CCc1ccc(C(=O)NN(C(=O)c2cc(C)cc(C)c2)C(C)(C)C)cc1 | inactive
26 | CCC(C)Nc1c([N+](=O)[O-])cc(C(C)(C)C)cc1[N+](=O)[O-] (centres undefined) | inactive
27 | CCN(CC)C(=O)SCc1ccc(Cl)cc1 | inactive
28 | OCCOc1ccccc1 | inactive
29 | C#CCN1C(=O)COc2cc(F)c(N3C(=O)C4=C(CCCC4)C3=O)cc21 | inactive
